FLuc modulator: firefly luciferase modulation, counter-screen for miR-21 project | P08659 | purified FLuc, Km substrates, luminescence inhibition | Potency, µM (series often up to 57.5 µM), for the others: at the highest dose activity change, negative = inhibition, hits mostly inhibitors | 360,000 compounds, 6.9% hits | AID 588342;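 note: plate controls were vehicle for no effect and reference inhibitor for full effect; nearly all actives have a fitted effect of over 55% in size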
Target sequence (P08659 whole entry, looked up): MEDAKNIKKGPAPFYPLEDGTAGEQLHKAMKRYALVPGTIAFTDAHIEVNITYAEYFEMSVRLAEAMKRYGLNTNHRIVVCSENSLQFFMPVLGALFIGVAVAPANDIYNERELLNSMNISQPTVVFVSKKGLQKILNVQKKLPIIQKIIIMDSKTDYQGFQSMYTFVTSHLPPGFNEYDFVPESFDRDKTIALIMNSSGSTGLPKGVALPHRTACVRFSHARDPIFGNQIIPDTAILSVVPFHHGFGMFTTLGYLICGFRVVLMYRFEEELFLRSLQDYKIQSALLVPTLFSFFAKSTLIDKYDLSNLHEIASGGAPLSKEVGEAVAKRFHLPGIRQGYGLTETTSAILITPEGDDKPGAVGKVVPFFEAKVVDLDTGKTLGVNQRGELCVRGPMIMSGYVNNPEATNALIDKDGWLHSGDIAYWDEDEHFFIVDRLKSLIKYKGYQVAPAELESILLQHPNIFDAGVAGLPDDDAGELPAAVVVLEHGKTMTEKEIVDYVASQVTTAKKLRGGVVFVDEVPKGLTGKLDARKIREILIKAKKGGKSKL
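Biochemical qHTS of compounds, final roughly 60 µM downward over six points, against 10 nM purified firefly luciferase using Km concentrations of substrates (10 uM D-luciferin, 10 uM ATP) in Tris acetate pH 7.5 buffer; luminescence output.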
SMN2 splice up: enhancers of SMN2 splice variant expression; HEK293 SMN2-luciferase splicing reporter, luminescence, 30-36 h; Potency, µM (doses to about 46.1 µM), for the others: at the highest dose activity change, positive = activation, hits mostly activators; 210,000 compounds, 2.8% hits; note: % of control where 0% means no effect; nearly all actives have a fitted effect of over 55% in size
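HEK293 cells carry an SMN2 minigene-luciferase reporter in which exon 7 inclusion puts luciferase in frame. Cells were seeded at 2000 cells/well, attached for 10-12 hours, then exposed to compounds for 30-36 hours at 37C before ONE-Glo luminescence.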
ELG1 genotox: induces genotoxicity in HEK293T cells with luciferase-tagged ELG1; HEK293T ELG1-luciferase reporter, luminescence, 16 h; Potency, µM (series often up to 46 µM), for inactives: at the top dose activity change, positive = activation, actives largely listed as activators; 330,000 compounds, 1.3% hits; AID 504466; note: % of control where 0% means no effect; nearly all actives have a fitted effect of over 60% in size
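DMSO vehicle served as control against compound-treated ELG1-luciferase HEK293T cells; exposure lasted 16 hr at 37 °C and 5% CO2, followed by ONE-Glo luminescence detection after 30 min.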
KinaseGlo FLuc: counter-screen: inhibitors of Kinase-Glo firefly luciferase; Q27757; Kinase-Glo luciferase, ATP luminescence, 8 min; Potency, µM (top dose mostly 38.3 µM), for the others: at the top dose activity change, negative = inhibition, usual class: inhibitors; 200,000 compounds, 0.28% hits; note: % is set by controls: 0 for no effect and ±100 for the full control effect; nearly all actives have a fitted effect of over 60% in size
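Luminescence was the read-out, taken after 8-minute incubation at ambient temperature. Luciferase turned over luciferin with 10 uM ATP in imidazole pH 7.2 buffer containing KCl, MgCl2, Tween 20 and BSA.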
Rab9 prom act: activates the Rab9 promoter. Potency, µM (highest dose often 9.22 µM), for inactives: at the top dose activation, negative = inhibition, hits mostly activators. 320,000 compounds, 2.8% hits. Huh7 Rab9 promoter-luciferase reporter, luminescence, 24 h. AID 485297; note: % of control where 0% means no effect; nearly all actives have a fitted effect of over 60% in size
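Huh7 reporter line, Rab9 promoter upstream of luciferase. Compound exposure 24 h at 37 °C in reduced-serum medium with 10% FBS. Read-out: luminescence.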
NPC1 prom act: NPC1 promoter activation. AID 485313. Potency, µM (highest dose often 9.22 µM), inactives show at the top dose activation, hits mostly activators. Huh7 NPC1 promoter luciferase reporter, 24 h. 320,000 compounds, 2.4% hits; note: % of control where 0% means no effect; nearly all actives have a fitted effect of over 60% in size
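Huh7 cells stably carrying NPC1 promoter–luciferase, plated in Opti-MEM with 10% FBS for 2 h, were exposed to compound in DMSO for 24 h at 37 °C; luciferase reagent was added for 10 min and luminescence read.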
Numbers without * were called inactive; ? = inconclusive; . = no result shown. The list is not random: actives were taken first. Their share in the collection is about 7.5%. Calls come from the whole dose curve; as a rule, active = well fitted curve in the direction sought with a large enough effect; inconclusive = small, poorly fitted or top-dose-only effect, or another doubt; inactive = no such curve, though single readings can be large; an effect the other way counts as inactive or inconclusive. Potency is the fitted concentration of half-maximal effect.

SMILES	FLuc modulator	SMN2 splice up	ELG1 genotox	KinaseGlo FLuc	Rab9 prom act	NPC1 prom act
c1ccc(-c2nc3ccccc3[nH]2)nc1	12µM*	3.16µM*	?	7.94µM*	2.82µM*	3.98µM*
Cc1ccc(C(=O)COC(=O)c2cc(-c3ccccc3)nc3ccccc23)cc1C	-19.5%	-16.3%	.	.	.	.
COc1ccc(Cc2nc(C(=O)Nc3ccccc3)cs2)cc1	19µM*	-67.3%	0.0%	-1.4%	21.9%	?
O=C(NCc1cccc(F)c1)C1CCN(c2nn3cc(-c4ccc(F)cc4)nc3s2)CC1	-13.9%	.	.	.	.	.
CCc1ccc2nc(N(CCN(C)C)C(=O)c3ccc4ncsc4c3)sc2c1	13.5µM*	.	3.66µM*	.	1.78µM*	2.82µM*
O=C(CSc1nnc(COc2ccccc2Cl)o1)Nc1ccccc1	?	.	0.9%	.	-3.5%	-2.0%
COc1ccc(-c2nc(CSCC(=O)NCCc3ccc(OC)c(OC)c3)c(C)o2)cc1	-17.0%	-34.6%	.	.	.	.
CN(C)c1cccc(C(=O)Nc2ccc(N3CCOCC3)cc2)c1	21.3µM*	?	?	-9.8%	?	21.9%
CCCSc1ncc(Cl)c(C(=O)Nc2ccc(S(=O)(=O)N3CCCCC3C)cc2)n1 (stereo not drawn)	-0.6%	-29.6%	.	.	.	.
c1cncc(-c2nc3ccccc3[nH]2)c1	?	10.0%	-1.1%	-8.6%	16.1%	16.9%
COc1cc(SC)ccc1C(=O)Nc1ncc(C)s1	0.135µM*	1.26µM*	?	-1.7%	0.447µM*	?
Brc1ccc(-n2cnc(-c3ccccc3)c2)cc1	0.953µM*	.	?	.	0.562µM*	1.41µM*
Nc1c(C(=O)Nc2ccc3c(c2)OCCO3)nnn1Cc1ccc(F)cc1	?	.	?	.	2.24µM*	2.51µM*
COc1ccccc1NC(=O)COC(=O)C1CC2C=CC1C2 (stereo not drawn)	23.9µM*	8.4%	5.3%	-3.7%	0.8%	-0.2%
COc1cc(SC)ccc1C(=O)Nc1ccon1	13.5µM*	?	?	-3.3%	2.82µM*	?
O=C(O)c1cc(O)ccc1N=Nc1ccccc1	1.4%	.	-3.3%	.	-2.5%	-5.8%
COc1ccc(N2CC(NC(=O)/C=C\c3ccccc3)CC2=O)cc1 (stereo not drawn)	-6.2%	.	.	.	.	.
CSc1ccc(C2c3c(oc4cc(C)cc(C)c4c3=O)C(=O)N2CCO)cc1 (stereo not drawn)	-15.8%	-5.6%	.	.	.	.
Cc1cccc(C)c1NC(=O)c1oc2ccc3c(c2c1C)C(=O)CC(C)(C)O3	-13.0%	.	.	.	.	.
c1ccc(-c2nc3ccccc3[nH]2)cc1	7.57µM*	.	?	.	1.58µM*	3.55µM*
CCOC(=O)Nc1ccc(C(=O)Oc2ccccc2)c(O)c1	15.1µM*	8.0%	16.2%	-9.4%	?	18.9%
COC(=O)CSc1nc2cc3c(cc2cc1C)OCCO3	-15.4%	0.9%	0.9%	-1.2%	9.1%	-10.1%
O=c1[nH]c(-c2ccccn2)nc2ccccc12	23.9µM*	.	?	.	?	?
c1ccc2[nH]c(-c3ccncc3)nc2c1	?	.	5.4%	-13.9%	18.9%	14.6%
Cc1cccc(NC(=O)CSc2nc(=O)n(Cc3cccnc3)c3c2CCC3)c1C	-4.7%	.	.	.	.	.
SMILES	FLuc modulator	SMN2 splice up	ELG1 genotox	KinaseGlo FLuc	Rab9 prom act	NPC1 prom act
Cc1nn(-c2ccc(N3CCCCC3)nn2)c(C)c1CCC(=O)Nc1cccc(F)c1	4.78µM*	.	?	.	3.98µM*	2.82µM*
O=C(Nc1ccc(OC(F)(F)F)cc1)Nc1cccc([N+](=O)[O-])c1	23.9µM*	.	3.5%	.	-29.9%	-10.2%
Cc1ccc(OC(=O)c2ccc3c(=O)n4c(nc3c2)CCC4)cc1	6.01µM*	.	6.4%	.	-6.9%	-8.0%
COC(=O)c1ccc(/C=N/NC(=O)c2ccccc2Cl)cc1	?	20.8%	9.3%	-0.6%	18.5%	14.0%
COc1cccc(CNCc2cccn2-c2nnc(N3CCN(c4ccccc4)CC3)s2)c1	-1.8%	.	.	.	.	.
O=C(c1ccc2c(Cl)c3c(nc2c1)CCCC3)N1CCN(c2ccccc2F)CC1	-1.1%	5.1%	.	.	.	.
COc1ccc(C(=O)Nc2cccc(OC(=O)c3ccco3)c2)cc1	13.5µM*	.	4.61µM*	.	?	?
O=C(/C=C/c1ccccc1)NC1CC2CCC1C2 (stereo not drawn)	19µM*	?	?	-0.1%	17.3%	22.0%
Cc1cc(C)nc(NC(=O)Nc2ccc3c(c2)OCO3)c1	?	2.51µM*	?	-1.9%	0.562µM*	0.708µM*
COC(=O)c1cc2oc3ccccc3c2n1CC(=O)Nc1ccc(OC)c(OC)c1	-3.2%	8.5%	.	.	.	.
COc1cc(SC)ccc1C(=O)Nc1ncc(Cl)cc1Cl	2.39µM*	12.6µM*	?	-1.4%	1.58µM*	3.98µM*
COc1ccc2nc(C)cc(Nc3ccccc3O)c2c1	-0.9%	.	-6.6%	-0.5%	-9.8%	1.0%
COc1ccc(OC)c(NC(=O)Nc2cc(NC(=O)Nc3cc(OC)ccc3OC)c(C)nc2C)c1	6.2%	14.1µM*	?	0.4%	-3.0%	-5.0%
O=C(/C=C/c1ccc([N+](=O)[O-])cc1)NC1CC2CCC1C2 (stereo not drawn)	?	15.1%	9.5%	-1.6%	13.2%	-0.6%
Nc1ccc(/C=C/C(=O)c2ccco2)cc1	6.01µM*	14.4%	?	-14.6%	?	13.6%
CC(C)N(CCNC(=O)c1ccc(Cc2nc3ccccc3[nH]2)cc1)C(C)C	.	.	.	-1.8%	.	.
Cc1ccsc1C(=O)OCC(=O)Nc1sccc1C(N)=O	5.36µM*	22.1%	7.0%	-10.5%	?	?
O=C(CC1N=C2c3ccccc3N=C(SCc3ccccc3F)N2C1=O)NCCc1ccccc1 (stereo not drawn)	-3.8%	.	.	.	.	.
CCc1nn(-c2ccccc2)c2nc(-c3ccc(O)cc3)c3cc(OC)c(OC)cc3c12	-0.3%	-4.6%	.	.	.	.
Cc1ccc(NC(=O)Cn2ncc3c4ccccc4n(Cc4ccccc4)c3c2=O)cc1Cl	5.8%	9.2%	.	.	.	.
CCn1c(CN2CCCCC2)nc2cc(NC(=O)c3cc(OC)c(OC)c(OC)c3)ccc21	-0.8%	.	.	.	.	.

From PubChem
